Reference: PubChem BioAssay AID651871 (Sanford-Burnham Center for Chemical Genomics, 2012)

Tested on: H9c2
Assay: protection of cardiomyocytes from stress damage, SAR follow-up, cell-based, panel, H9c2 and HL-1, ATP luminescence, set 2 (AID 651871);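 also: cells exposed to stressor for 2 h before ATP readout; reference of the scale not given here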
Settings: H9c2/HL-1 cardiomyocytes, H2O2 oxidative stress, with H2O2, run 2, at 39.5 µM (top of the series)

How did the activity (protection/inhibition) turn out when COc1ccc2c(c1OC)C(=O)N1c3ccccc3C(=O)N(Cc3cccc(Cl)c3Cl)C21 (stereo unspecified) was run?
The activity (protection/inhibition) was 48.1%.
